# Reference: the supplement of paper PMC6555819
# Columns and labels:
# Assay in all cases: PBM binding z-score (relative to random genomic background probes); higher = stronger binding; sequences stand for … in GC…GCGATTGACAGCGTAGAATGAAGG
# [1] = test system: FXR:RXRa (NR concentration 270 nM, RXRa partner concentration 90 nM)
# Method in brief: (§1)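 Binding z-scores take random background probes as their reference. They come from custom Agilent 4×180K protein-binding microarrays incubated 1 h with ligand-free nuclear receptor dimers, with antibodies against each partner (one per run) detecting binding. Scanned fluorescence was regression-normalized.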
# [2] = test system: LXRa:RXRa (NR concentration 270 nM, RXRa partner concentration 90 nM)
# Method in brief: as §1
# [3] = test system: LXRa homodimer (NR concentration 270 nM)
# Method in brief: as §1
# [4] = test system: LXRb:RXRa (NR concentration 270 nM, RXRa partner concentration 90 nM)
# Method in brief: as §1
# [5] = test system: LXRb homodimer (NR concentration 270 nM)
# Method in brief: as §1
# [6] = test system: PPARa:RXRa (NR concentration 270 nM, RXRa partner concentration 90 nM)
# Method in brief: as §1
# [7] = test system: PPARg:RXRa (NR concentration 180 nM, RXRa partner concentration 90 nM)
# Method in brief: as §1
# [8] = test system: PPARg:RXRa 270nM:90nM, anti-RXR (NR concentration 270 nM, RXRa partner concentration 90 nM)
# Method in brief: as §1
# [9] = test system: PPARg:RXRa 30nM:10nM, anti-RXR (NR concentration 30 nM, RXRa partner concentration 10 nM)
# Method in brief: as §1
# [10] = test system: PPARg:RXRa 90nM:30nM, anti-RXR (NR concentration 90 nM, RXRa partner concentration 30 nM)
# Method in brief: as §1
# [11] = test system: PPARg:RXRa DBDmut IVT, anti-RXR (DBD mutation: RXRa K156A/R161A, NR concentration 270 nM, RXRa partner concentration 90 nM)
# Method in brief: as §1
# [12] = test system: PPARg:RXRa IVT, anti-PPARg (NR concentration 270 nM, RXRa partner concentration 90 nM)
# Method in brief: as §1
# [13] = test system: PPARg DBDmut:RXRa IVT, anti-PPARg (DBD mutation: PPARg1 K132A/R137A, NR concentration 270 nM, RXRa partner concentration 90 nM)
# Method in brief: as §1
# [14] = test system: PPARg DBDmut IVT, anti-PPARg (DBD mutation: PPARg1 K132A/R137A, NR concentration 270 nM)
# Method in brief: as §1
# [15] = test system: PPARg homodimer (NR concentration 180 nM)
# Method in brief: as §1
# [16] = test system: PXR:RXRa (NR concentration 270 nM, RXRa partner concentration 90 nM)
# Method in brief: as §1
# [17] = test system: PXR homodimer (NR concentration 270 nM)
# Method in brief: as §1
# [18] = test system: RARa:RXR (NR concentration 270 nM, RXRa partner concentration 90 nM)
# Method in brief: as §1
# [19] = test system: RARa homodimer (NR concentration 270 nM)
# Method in brief: as §1
# [20] = test system: RARb:RXRa (NR concentration 270 nM, RXRa partner concentration 90 nM)
# Method in brief: as §1
Sequence,PBM binding z-score [1],PBM binding z-score [2],PBM binding z-score [3],PBM binding z-score [4],PBM binding z-score [5],PBM binding z-score [6],PBM binding z-score [7],PBM binding z-score [8],PBM binding z-score [9],PBM binding z-score [10],PBM binding z-score [11],PBM binding z-score [12],PBM binding z-score [13],PBM binding z-score [14],PBM binding z-score [15],PBM binding z-score [16],PBM binding z-score [17],PBM binding z-score [18],PBM binding z-score [19],PBM binding z-score [20]
TAGCCTAGGACATGGGCCAGTATACCACGCGAAC,-0.615,-0.64,-0.616,-0.618,-0.673,-0.454,0.715,-0.284,-0.595,-0.49,-1.18,-0.594,-0.263,-0.978,-0.814,-0.387,-0.477,-0.815,-0.515,0.0238
CAAACTAGGTCACCTGAAGGTCAAAGTCCGCATG,5.8,5.89,5.41,5.04,1.6,5.79,9.15,7.17,5.48,7.17,8.35,8.25,1.4,0.822,7.4,5.61,2.75,7.1,2.19,5.14
CCGACTGGGGCAGAGAGGTTACCATACCATCCGG,-0.137,0.273,-0.349,0.271,-1.44,1.48,1.35,1.6,-0.221,0.899,2.02,1.91,-0.515,-1.59,0.15,0.359,-0.131,0.845,0.129,1.24
ATATGTAGGTTAAGGGTCACTCAGGTTGGTTCGC,4.78,4.46,1.96,4.27,1.2,6.85,11.8,10.2,10.8,11.2,7.97,8.15,1.94,2.59,3.56,5.09,1.94,6.1,2.24,3.95
ACAGTCAGGTGATGAAGGTAACTCAGGCTATCAT,0.11,-0.185,-0.351,-0.331,-0.338,0.116,0.349,-0.0826,0.0143,-0.0221,0.347,0.415,0.348,0.294,0.022,-0.36,-0.211,0.136,-0.284,0.503
GGAACGAGGGCAAAGATGATAGCATCTGTCGACG,0.376,0.281,-0.604,0.258,-0.642,2.65,3.63,4.6,2.92,4.39,3.87,3.02,-0.58,0.0962,0.289,0.215,-0.309,0.189,-0.373,1.98
GCTAGTCGGTCAGTAAAAGGTCACACACCGGTCG,4.06,4.97,5.34,4.32,0.747,4.67,3.19,4.83,2.43,4.01,2.63,3.74,0.159,0.0206,4.9,5.25,1.05,6.26,2.14,4.65
GCGACTGGTGCATCAGCAGGTTACCATAACTTAA,-0.753,-0.531,-0.541,-0.267,-1.02,-0.237,-0.0578,-0.215,-0.641,-0.986,-0.556,-0.572,-1.07,-0.356,-0.496,-0.248,-0.653,-0.046,-1.22,-0.228
GCTGTTAGGTCAGGTTGGTCAGCTAACGGGTACG,1.95,1.14,-0.132,1.04,0.0917,1.79,0.166,1,-0.41,0.138,2.26,1.9,-0.586,0.313,1.07,0.645,-0.159,1.28,0.0798,3.49
CGAACTATGTCAGAACAGGACAGTGAAGGATGAT,0.0056,-0.347,-0.162,-0.473,0.636,0.0465,0.811,0.229,0.135,-0.000779,1.99,1.16,0.888,0.9,0.278,-0.225,0.0805,0.0752,0.625,0.461
ACTAGCAGGTCAAGTTTGGGTCACTCAAACAAAG,5.89,4.79,1.41,3.88,1.28,4.83,4.43,4.76,1.27,3.41,4.12,4.73,0.847,0.843,3.76,4.22,0.228,5.89,0.164,4.61
TCATATAGGTAAATGCTAGGTAAAAGTCCGATCT,1.25,1.02,0.456,0.888,0.06,1.36,0.914,2.29,3.89,2.93,4.04,2.3,0.817,0.766,0.885,0.727,0.893,0.814,1.8,0.393
GATAGAGGGTCAGCTAGAGGCCAGAGTATGGAAA,3.79,2.41,-0.113,2.02,-0.604,3.92,2.36,2.57,0.476,1.54,1.62,2.24,-0.25,-0.22,1.64,2.44,-0.0848,3.7,0.224,3.85
TCGAGTAGGTTAGGGGCCTTCAGAATGGCGTCGA,-0.193,-0.323,-0.797,-0.221,-0.986,0.54,0.638,2.19,0.926,2.03,1.32,1.07,-0.729,-0.939,-0.145,-0.478,-0.829,-0.114,-1.13,0.24
ACAGACAGGTCAGTGAAGGTAACTCAGCTGGACG,2.55,1.83,-0.374,1.07,-0.266,2.47,1.18,1.05,-0.166,0.444,0.901,1.22,-0.0695,-0.218,0.397,1.57,-0.149,1.78,0.123,3.51
TCTTCTAGATCAATAGAGGTTAAGAAAGTGCGCT,0.907,3.4,0.664,1.92,0.831,1.9,0.156,2,3.32,2.76,2.16,1.48,1.87,0.999,0.764,3.02,0.423,1.8,0.413,0.98
AGAATGAGGTTATAAAGATCAGGGAATTGCGGTC,1.45,1.31,0.315,1.17,0.00236,2.65,1.58,2,0.752,1.52,2.13,2.04,0.947,0.696,1.14,1.2,0.572,1.58,0.211,1.32
ACTCGGAGGACAAAGGTCAAAGCTACGCCAGTGA,6.13,5.86,4.17,5.35,1.64,6.23,8.63,7.42,6.79,8.13,1.44,4.45,-0.163,-0.288,3.24,5.4,0.776,6.35,0.304,5.24
TAGCATAGGTCATGGGCCAGTATACCACGCGAAC,6.75,5.37,0.897,4.03,0.148,5.98,5.56,5.31,2.04,4.24,0.625,2.53,0.682,0.0731,2.07,3.23,-0.144,4.27,0.528,4.41
CAAACTAGGTCAGGAAAGGTCAAAGTCGAATGAC,6.17,6.74,6.35,6.12,1.93,6.08,8.46,6.82,4.45,6.88,7.59,8.02,3.96,1.14,6.11,6.57,2.16,6.83,3.88,5.36
CCTTACGGGTCACTCCAGGTTGTAGCATCGGAGT,4.5,6.32,0.477,3.72,0.0911,4.42,2.92,3.54,0.72,2.5,2.42,3.11,0.374,0.469,1.62,3.85,-0.0202,3.84,0.553,3.65
CCGACTGGGCCAGAAAGGTTACCATACCATCCGG,0.387,0.792,-0.182,0.895,-0.545,1.88,0.92,0.91,0.0101,0.541,0.593,0.483,-0.91,-1.13,0.203,0.831,-0.302,1.83,-0.242,1.47
TCTTGTAGATCAGAAGGTTAAGAAAGCTGGCCAA,0.619,1.02,0.09,1.16,-0.193,1.54,0.167,2.4,3.46,3.03,1.98,0.611,0.0732,-0.22,0.201,0.61,0.0531,0.924,0.498,1.07
GCGACTGGGGCAACAGCAGGTTACCATAACTTAA,0.03,1.28,-0.408,0.734,-0.94,1.25,1.43,1.47,-0.0459,0.485,4.72,3.85,-0.661,-0.485,0.0811,0.146,-0.288,0.56,-0.561,1.02
ACTAGTTGGTCAGCTGAGGTCAAACACAATTCGG,3.81,4.24,4.08,4.26,1,4.22,1.65,2.34,0.396,1.55,1.45,2.49,0.694,0.579,3.02,6.03,3.32,5.18,2.07,3.62
GCTATTAGTTGTAAGGGCAACCGAATGATTCTCG,0.301,0.305,0.235,0.38,-0.00961,0.472,0.397,0.63,0.129,0.634,0.378,0.518,0.0721,0.01,0.811,0.273,0.159,0.496,0.359,1.41
ATATGTAGGTTAGCTAGGGTCATTCAGACTAGGC,4.45,5.22,1.89,3.59,0.624,4.36,4.65,4.41,2.3,3.61,6.58,6.18,2.95,1.89,3.4,5.64,2.1,4.85,1.52,2.71
GCTGCTAGGTCAGTTTGGTCAGCTAACGGGTACG,1.08,0.563,-0.212,0.437,0.134,0.943,0.183,0.678,-0.304,0.407,2.93,2,-0.859,-0.221,0.433,0.0587,-0.275,0.504,-0.322,3.1
